Screens deposited in PubChem by National Center for Advancing Translational Sciences (NCATS).
BAZ2B inh: blocks human BAZ2B | Q9UIF8 | AlphaScreen BAZ2B-H3K14Ac peptide displacement | Potency, µM (titrated, usually from 114 µM), for inactives: top-dose activity change, negative = inhibition, hits mostly inhibitors | 4.4% of 360,000 active | AID 504333; note: potency is the fitted concentration of half-maximal effect; % is set by controls: 0 for no effect and ±100 for the full control effect; nearly all actives have a fitted effect of over 60% in size
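AlphaScreen displacement: compounds (up to 110uM) incubated 30 min at room temperature with a preformed 50 nM BAZ2B/50 nM biotinylated H3K14Ac peptide complex in PBS pH 7.4 with Tween-20. Donor and acceptor beads at 10 ug/mL final added, 20 min light-protected before reading.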
HP1b chromo inh: HP1-beta chromodomain-methylated histone interaction inhibition; Potency, µM (highest dose often 114 µM), inactives show at the highest dose activity change, negative = inhibition, actives largely listed as inhibitors; 0.56% of 390,000 active; AlphaScreen HP1-beta / biotin-H3K9me3 peptide binding; note: potency is the fitted concentration of half-maximal effect; nearly all actives have a fitted effect of over 70% in size
Target sequence (P83916 whole entry, looked up): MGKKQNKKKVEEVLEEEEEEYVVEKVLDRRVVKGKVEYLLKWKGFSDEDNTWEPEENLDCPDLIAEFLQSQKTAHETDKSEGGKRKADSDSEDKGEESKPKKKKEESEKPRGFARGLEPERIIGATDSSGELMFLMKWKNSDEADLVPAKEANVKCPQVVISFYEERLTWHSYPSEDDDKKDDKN
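AlphaScreen: HP1-beta (50 nM) preformed 30 min with biotin-H3(1-18)K9me3 peptide (50 nM) in PBS pH 7.4, 0.01% Tween-20. Compound added for 30 min at RT, then streptavidin donor/nickel chelate acceptor beads (10 ug/mL) for 30 min.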
PI5P4Ka inh: blocks human PI5P4K alpha kinase activity; P48426; PI5P4Kalpha enzyme, ADP-Glo luminescence, 60 min; active compounds read low; max response, %; 1.2% of 330,000 active; AID 652105; active = max response of -50% or lower; inconclusive = between -30% and -50%; inactive = -30% or higher; note: value at the top dose of about 77 µM; % is set by controls: 0 for no effect and ±100 for the full control effect
Target sequence (P48426 whole entry, looked up): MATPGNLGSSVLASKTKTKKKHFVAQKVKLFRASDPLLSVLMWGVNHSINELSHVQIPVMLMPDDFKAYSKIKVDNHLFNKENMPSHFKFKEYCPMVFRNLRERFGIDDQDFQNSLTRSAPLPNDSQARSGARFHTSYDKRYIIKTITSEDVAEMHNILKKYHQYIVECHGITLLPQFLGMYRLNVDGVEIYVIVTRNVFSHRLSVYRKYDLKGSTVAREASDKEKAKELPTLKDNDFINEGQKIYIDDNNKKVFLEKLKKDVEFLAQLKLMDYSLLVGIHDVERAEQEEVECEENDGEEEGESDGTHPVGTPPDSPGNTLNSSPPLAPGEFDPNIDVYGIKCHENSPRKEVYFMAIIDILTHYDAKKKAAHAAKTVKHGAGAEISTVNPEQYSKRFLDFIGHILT
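Controls without substrate or without enzyme flank wells where PI5P4Kalpha converts substrate using 5 microM ATP (final). Incubation lasts 60 minutes at room temperature; ADP formed is read by ADP-Glo luminescence.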
GCN5L2 inh: GCN5L2 (KAT2A) acetyltransferase inhibition | Potency, µM (top dose mostly 58.9 µM), inactives show at the highest dose activity change, negative = inhibition, most hits filed as inhibitors | AID 504327 | 0.21% of 390,000 active | GCN5L2 HAT assay, ThioGlo1 CoA-SH fluorescence | Q92830; note: potency is the fitted concentration of half-maximal effect; % is set by controls: 0 for no effect and ±100 for the full control effect
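qHTS, 1536-well. 20nM enzyme, pH 7.5 HEPES/EDTA/Tween-20 buffer; 15 min compound preinc., RT. Start: 75uM H3(1-25), 70uM AcCoA, 50uM ThioGlo1. Read Ex340/Em540 at t=0 (autofluorescence flag) and t=20 min.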
JMJD2A Tudor inh: JMJD2A Tudor domain (human) inhibition. O75164. AlphaScreen JMJD2A-Tudor / H3K4me3 peptide binding. Potency, µM (series often up to 114 µM), for inactives: at the top dose activity change, negative = inhibition, usual class: inhibitors. 4.4% of 390,000 active; note: potency is the fitted concentration of half-maximal effect; % is set by controls: 0 for no effect and ±100 for the full control effect; nearly all actives have a fitted effect of over 50% in size
PLK1 PBD block: inhibitors of human PLK1 polo-box domain binding; Plk1 PBD binding of FITC phosphopeptide, fluorescence polarization; P53350; 2.8% of 360,000 active; Potency, µM, without a hit: max response, negative = inhibition, usual class: inhibitors; note: potency is the fitted concentration of half-maximal effect; series mostly up to about 57 µM; % is set by controls: 0 for no effect and ±100 for the full control effect; nearly all actives have a fitted effect of over 65% in size
* = called active by the depositor; ? = inconclusive; · = no result given; [ ] = another dose, or the depositor's remark. Compounds with a hit are over-represented: about 7% of the library has one in this group of screens. Unless noted, calls come from the whole dose curve; as a rule, active = well fitted curve in the direction sought with a large enough effect; inconclusive = small, poorly fitted or top-dose-only effect, or another doubt; inactive = no such curve, though single readings can be large; an effect the other way counts as inactive or inconclusive.

SMILES | BAZ2B inh | HP1b chromo inh | PI5P4Ka inh | GCN5L2 inh | JMJD2A Tudor inh | PLK1 PBD block
O=C1[C@H]2[C@@H](c3ccc(F)cc3)N3C(=O)N(c4ccc(Br)cc4)C(=O)[C@@]3(Cc3ccc(Cl)cc3)[C@H]2C(=O)N1C1CCCCC1 | -8% | 23% | -5 | -4% | -25% | 55%
CCOC(=O)CN1NC2(CCC(C)CC2)NC1=S (stereo not drawn) | ? | 33% | · | -3% | 28µM* | 1%
CC(C)(C)C(=O)Cn1c(=O)n(CCCCCC(=O)NCc2ccc3c(c2)OCO3)c(=O)c2sccc21 | -3% | 11% | · | 3% | -5% | ·
COc1ccc(S(=O)(=O)Nc2ccc(O)c(Sc3ncn[nH]3)c2)cc1 | -7% | -1% | · | 4% | -15% | -10%
CCOc1ccc(OCC)c(NC(=O)Cn2cccc2)c1 | -36% | 14% | -1 | -29% | -12% | 1%
O=C(CCN1C(=O)c2ccccc2C1=O)NCc1ccc(F)cc1 | -4% | 12% | 0 | 1% | -9% | -1%
COCC1CCN(C(=O)c2cc(COc3ccc4ncccc4c3)on2)CC1 | -1% | 0% | ? | -6% | 16µM* | 17µM*
O=C(COc1ccccc1[N+](=O)[O-])Nc1cccc(C(=O)Nc2ccccc2C(=O)O)c1 | -8% | 4% | -63* | ? | ? | -26%
O=C1NCCCN1Cc1ccc(Cl)cc1 | 0% | 25% | -8 | -1% | -2% | -5%
CC1CC(C)(C)CC2(C1)NC(=O)N(CC(=O)N1CCN(S(=O)(=O)c3ccc(F)c(F)c3F)CC1)C2=O (stereo not drawn) | · | 26% | -2 | · | 20µM* | -1%
O=C(O)c1cc2ccccc2cn1 | · | 0%[57 µM] | 6 | · | 0.32µM* | -3%
CCOC(=O)c1ccc(CC(=O)c2oc3cc(O)ccc3c2C)o1 | ? | -3% | · | -9% | ? | -10%
CCCCCSc1nc2sc3c(c2c(=O)n1-c1ccccc1)CCN(C(C)=O)C3 | -17% | 3% | · | -2% | -27% | ·
CCN(C[C@H]1N[C@@](C)(C(=O)OC)[C@H]2C(=O)N(C)C(=O)[C@@H]12)S(=O)(=O)c1ccc(OC)cc1 | · | 41% | 4 | 3% | -14% | -12%
COc1cccc2c1C(=N)c1c(O)c3c(c(O)c1C2=O)CC(O)(C(C)=O)CC3OC1CC(N)C(O)C(C)O1 (stereo not drawn) | · | ? | 3 | · | 40µM* | -11%
Fc1ccc(C2CC(c3ccc(F)cc3)n3ncnc3N2)cc1 (stereo not drawn) | -32% | 17% | · | -5% | -27% | -3%
O=c1oc2ccccc2c(Nc2cc3ccccc3cc2O)c1[N+](=O)[O-] | 11µM* | -8% | ? | 2% | ? | ?
N#C/C(=C\C1=C(N2CCOCC2)C(=C/c2cccc([N+](=O)[O-])c2)/CC1)C(=O)Nc1ccccc1F | 1.3µM* | ? | -2 | -11% | -33% | -2%
CCCOc1ccc(C(=O)CCC(=O)OCC(=O)Nc2ccc(OCC)cc2)cc1 | -4% | · | · | 21% | · | ·
CC(OC(=O)c1cc(O)c2ccccc2c1O)C(=O)Nc1ccc(C(N)=O)cc1 (stereo not drawn) | ? | ? | -25 | -2% | ? | 6.7µM*
O=C(Nc1ccccc1N1CCN(C(=O)c2ccc(Cl)cc2)CC1)c1cc2ccccc2o1 | 5% | -26% | 3 | -2% | -6%[11.4 µM] | 30µM*
O=C1C=C(N2CCN(c3ccccn3)CC2)C(=O)c2c(O)ccc(O)c21 | · | ? | -15 | · | 32µM* | -17%
COc1ccc(N(C(=O)c2ccn[nH]2)C(C(=O)NC(C)(C)C)c2ccc(F)cc2)cc1 (stereo not drawn) | 7% | 20% | -1 | -1% | -11% | -6%
CS(=O)(=O)c1ccc(C(=O)NNC(=O)c2ccccc2-n2cccc2)cc1 | -5% | 28% | 2 | -9% | -3% | 7%
CC(=O)c1c(C)[nH]c(C(=O)Nc2ccc(Cl)cc2)c1C | -1% | 23% | 7 | -4% | -12% | -1%
SMILES | BAZ2B inh | HP1b chromo inh | PI5P4Ka inh | GCN5L2 inh | JMJD2A Tudor inh | PLK1 PBD block
CN(C)C(=O)N1CCN(C(=O)c2ccco2)CC1 | -5% | 48% | -2 | -4% | -10% | -5%
Cc1ccc(S(=O)(=O)NNC(=O)c2csnn2)cc1 | -5% | 19% | -2 | 0% | 18µM* | -21%
CCCN(CCC)C(=O)c1ccc2c(c1)N(Cc1ccccc1)C(=O)CS2=O (stereo not drawn) | 4% | 7% | -7 | -6% | -30% | 27µM*
CC(=O)c1ccc(OCCCC(=O)n2nnc3ccccc32)cc1 | -1% | -15% | -1 | -3% | 79µM* | 21µM*
COc1ccc(CCN2CC(C(=O)OCC(=O)N(C)CC(=O)Nc3ccccc3Cl)CC2=O)cc1OC (stereo not drawn) | · | 22% | -4 | · | -18% | -2%
CCOc1cc(CNc2ccc(N3CCCC3)cc2)cc(Cl)c1OC | 13µM* | 20µM* | -12 | -8% | 11µM* | -23%
O=C(O)c1ccc(CSc2nc(-c3ccc(Cl)cc3)cc(C(F)(F)F)n2)cc1 | ? | 29% | · | -12% | ? | 21µM*
Cc1ccc(S(=O)(=O)N2[C@@H](c3ccc(Cl)cc3)C(C(=O)O)=CC[C@H]2c2cccc(Cl)c2)cc1 | 7% | 10% | 2 | -6% | -19% | 24µM*
FC(F)(F)c1ccc(/C=N/N2CCN(Cc3cccc4ccccc34)CC2)cc1 | -30%[57.1 µM] | -2% | 0 | -7% | -20%[57.1 µM] | 2%
Cc1ccc(OCC(=O)Nc2nnc(S(=O)(=O)N3CCCCCC3)s2)cc1C | -37% | 37% | -3 | 2% | -4% | -5%
Nn1c(COc2cccc(Cl)c2)nc2ccccc2c1=O | 2% | 34% | -12 | -2% | -18%[57.1 µM] | -5%
COc1ccc(Cl)cc1-c1n[nH]c(=S)o1 | -5% | 29% | -75* | -16% | -29% | -20%
CC(=O)N1CCOc2ccc(S(=O)(=O)Nc3cccc(C)n3)cc21 | 2% | 2% | 4 | -2% | -23% | 42µM*
C=CCc1ccc(OCCOCCNCCOC)c(OC)c1 | -10% | 27% | 14 | -3% | -22% | 5%
NC(=O)c1c(NC(=O)COC(=O)c2ccc(O)c(Cl)c2)sc2c1CCCC2 | · | 12% | -55* | -15% | -13% | ?
CN1CCCCCC1=Nc1ccccc1C#N | 45µM* | 13µM* | 1 | -5% | 1.8µM* | -1%
O=C(NCCCN1CCCC1=O)c1ccccc1OCc1ccc(Cl)cc1Cl | · | 16% | 7 | -1% | -10% | -5%
COc1ccc(-n2c(=O)[nH]cc(C(=O)Nc3ccc4c(c3)OCO4)c2=O)cc1OC | -25% | 26% | -12 | 0% | ? | 2%
Cc1ccc(NC(=O)C2CCN(S(=O)(=O)c3ccc4[nH]c5c(c4c3)CCCCC5)CC2)cc1 | -14% | 27% | · | 16% | -22% | ·
O=C(C1CCN(Cc2ccc(F)cc2)CC1)N1CCN(C/C=C/c2ccccc2)CC1 | 50µM* | ? | -4 | -6% | 20µM* | -9%
O=C1C2=C(Nc3ccccc3SC2c2ccccc2C(F)(F)F)c2ccccc21 (stereo not drawn) | ? | ? | · | -11% | 22µM* | ·
